Results filed as inconclusive are left out. The source made the active and inactive calls. Unless noted, the call rests on the fitted dose curve; in most records, active means well fitted curve in the direction sought with a large enough effect; inconclusive means small, poorly fitted or top-dose-only effect, or another doubt; inactive means no such curve, though single readings can be large; an effect the other way counts as inactive or inconclusive.

Data on 27 molecules can be found in PubChem BioAssay (NCATS).

Assay [1] in a line: Natriuretic polypeptide receptor (hNpr1) antagonism - Pilot counterscreen GloSensor control cell line (AID 1347045; calls by dose curve; further: potency means the concentration at half of the fitted maximal effect). The method, boiled down: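 HEK293 cGMP-sensor cells; 2% GloSensor reagent 2 h RT; LOPAC compounds in 1:5 titrations 30-50 min; 50 uM SNP 20 min; luminescence pre-read and post-read.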
A general note: Counterscreens check selectivity or assay interference.

For assay [2], the target named is Atrial natriuretic peptide receptor 1 (Homo sapiens) (UniProt P16066). Briefly: Natriuretic polypeptide receptor (hNpr1) antagonism - Pilot screen (AID 1347049; calls by dose curve;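 further: agonist-evoked cGMP luminescence read 20 min after hNppA addition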; further: potency means the concentration at half of the fitted maximal effect). An outline of the steps:
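cGMP-sensor HEK293/hNpr1 cells, 1500/well, plated overnight at 37C. 2% GloSensor reagent, 2 h RT. Compound (23 nL pin transfer) 30 min RT, baseline luminescence pre-read. 0.1 nM hNppA, 20 min RT, post-read.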

The target of assay [3] is Atrial natriuretic peptide receptor 2 (Homo sapiens) (UniProt P20594). Briefly: Natriuretic polypeptide receptor (hNpr2) antagonism - Pilot subtype selectivity assay (AID 1347050; calls by dose curve; further: potency means the concentration at half of the fitted maximal effect). The method, boiled down:
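Luminescence from a genetically encoded cGMP luciferase biosensor in hNpr2-expressing HEK293 cells is read before and 20 min after adding 1 nM hNppC. Test compounds, in interplate 1:5 titrations, are added 30-50 min ahead of the agonist.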

Assay [4] addresses Parathyroid hormone/parathyroid hormone-related peptide receptor (Homo sapiens) (UniProt Q03431). Briefly: qHTS for PTHR1 Agonists: Optimization Screen against the NCGC LOPAC library (AID 1347079).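 Further: GloSensor cAMP luminescence in HEK-293 GP2 cells expressing human PTHR1 with IBMX.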 An outline of the steps:
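Signal increase flags agonism. GP2 cells, derived from HEK-293, express human PTHR1 and a GloSensor cAMP construct.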
Background: qHTS replaces the single test concentration by a dilution series.

Assay [5] is described as follows: NS1 protein of Zika virus - qHTS assay to identify small molecule inhibitors in human HEK 293 cells (AID 1347053). Further: series mostly up to about 46 µM; nearly all actives have a fitted effect of over 55% in size. The method, boiled down: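 In this cell-based screen, HEK 293 cultures received compound for one hour before Zika MR766 at MOI = 0.5. NS1 was quantified 24 hours later by TR-FRET, normalized to virus-free wells and infected wells.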
The target in assay [6] is T1, Tyrosine-protein phosphatase non-receptor type substrate 1 (Homo sapiens) + Leukocyte surface antigen CD47 (Homo sapiens) (UniProt P78324+Q08722). Briefly: CD47-SIRPalpha protein protein interaction - LANCE assay qHTS validation (AID 1347057; active means well fitted curve in the direction sought with a large enough effect in the signal ratio, with a control signal flat, not every such curve was filed as active; the % refers to the signal ratio; further: series mostly up to about 38 µM). The method, boiled down:
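Inhibition of soluble CD47/SIRPalpha ectodomain association by titrated compounds, measured as 665/615 nm time-resolved FRET ratio after sequential 30 min room-temperature incubations.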
In general terms: TR-FRET usually uses a lanthanide donor and a delayed reading to cut background.

Assay [7] concerns the target T1, Tyrosine-protein phosphatase non-receptor type substrate 1 (Homo sapiens) + Leukocyte surface antigen CD47 (Homo sapiens). Briefly: CD47-SIRPalpha protein protein interaction - HTRF assay qHTS validation (AID 1347058; active means well fitted curve in the direction sought with a large enough effect in the signal ratio, not every such curve was filed as active; the % refers to the signal ratio; further: series mostly up to about 38 µM). An outline of the steps: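 Soluble extracellular domains (6His-CD47, Avi-tag-biotinylated SIRPalpha) in PBS pH 7.4 with 0.05% IGEPAL CA-630. Compounds were preincubated 30 min at RT with CD47 and anti-His-Eu, then SIRPalpha and SAV-XL665 were added. TR-FRET 665/615 ratio.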

Assay [8] shares this target. Briefly: CD47-SIRPalpha protein protein interaction - Alpha assay qHTS validation (AID 1347059).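 Further: bead proximity luminescence from CD47 binding SIRPalpha after compound preincubation with SIRPalpha.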 An outline of the steps:
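SIRPalpha-biotin 25 nM + cpd, 30 min RT, dark; add CD47-His 12.5 nM, 30 min; add Ni-NTA/SAV beads 10 ug/mL, 30 min; AlphaScreen. Buffer PBS pH 7.4 + 0.05% IGEPAL CA-630. Non-biotinylated SIRPalpha as control inhibitor.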

Sequence of Atrial natriuretic peptide receptor 2 (Homo sapiens) (P20594 whole entry, looked up): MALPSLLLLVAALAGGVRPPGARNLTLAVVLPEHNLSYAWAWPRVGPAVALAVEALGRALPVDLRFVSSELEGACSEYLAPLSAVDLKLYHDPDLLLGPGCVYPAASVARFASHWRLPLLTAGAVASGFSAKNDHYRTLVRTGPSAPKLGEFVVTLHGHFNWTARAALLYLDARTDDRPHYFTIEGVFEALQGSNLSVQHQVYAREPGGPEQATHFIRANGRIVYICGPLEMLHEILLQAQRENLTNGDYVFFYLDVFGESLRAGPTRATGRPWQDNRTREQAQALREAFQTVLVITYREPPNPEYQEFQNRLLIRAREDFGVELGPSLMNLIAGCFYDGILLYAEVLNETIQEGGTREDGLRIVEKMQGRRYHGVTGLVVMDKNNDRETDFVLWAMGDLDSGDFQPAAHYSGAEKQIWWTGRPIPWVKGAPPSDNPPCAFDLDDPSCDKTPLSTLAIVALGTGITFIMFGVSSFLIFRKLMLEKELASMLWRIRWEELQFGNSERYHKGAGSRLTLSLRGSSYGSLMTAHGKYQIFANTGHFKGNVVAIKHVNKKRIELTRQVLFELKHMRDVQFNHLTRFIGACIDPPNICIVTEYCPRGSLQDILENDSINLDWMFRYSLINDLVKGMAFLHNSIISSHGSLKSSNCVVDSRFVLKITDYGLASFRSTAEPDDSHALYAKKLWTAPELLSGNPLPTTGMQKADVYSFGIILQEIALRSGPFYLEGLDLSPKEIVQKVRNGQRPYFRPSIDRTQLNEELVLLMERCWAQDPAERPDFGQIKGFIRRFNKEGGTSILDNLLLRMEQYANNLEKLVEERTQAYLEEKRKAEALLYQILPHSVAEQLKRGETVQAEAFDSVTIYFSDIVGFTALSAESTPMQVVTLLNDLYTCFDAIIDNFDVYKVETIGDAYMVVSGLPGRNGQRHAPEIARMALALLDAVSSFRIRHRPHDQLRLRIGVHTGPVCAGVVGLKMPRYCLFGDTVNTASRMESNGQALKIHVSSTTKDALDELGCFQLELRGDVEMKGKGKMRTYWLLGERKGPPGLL
T1 sequence (P78324 whole entry, looked up, the tested form may be a part): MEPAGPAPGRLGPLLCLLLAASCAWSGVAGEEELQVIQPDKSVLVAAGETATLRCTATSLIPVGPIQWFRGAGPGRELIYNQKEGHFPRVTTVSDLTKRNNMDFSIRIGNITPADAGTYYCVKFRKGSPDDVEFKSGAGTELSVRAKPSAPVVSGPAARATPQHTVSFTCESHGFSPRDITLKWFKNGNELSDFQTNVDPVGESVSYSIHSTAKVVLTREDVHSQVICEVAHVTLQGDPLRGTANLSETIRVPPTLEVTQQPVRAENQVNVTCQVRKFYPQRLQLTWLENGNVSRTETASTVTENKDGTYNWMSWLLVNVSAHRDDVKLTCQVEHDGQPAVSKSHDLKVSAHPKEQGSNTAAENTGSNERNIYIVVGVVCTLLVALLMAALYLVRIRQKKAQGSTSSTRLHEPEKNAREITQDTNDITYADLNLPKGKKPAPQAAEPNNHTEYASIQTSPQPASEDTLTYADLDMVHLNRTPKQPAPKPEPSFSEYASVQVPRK
T1 sequence (Q08722 whole entry, looked up, the tested form may be a part): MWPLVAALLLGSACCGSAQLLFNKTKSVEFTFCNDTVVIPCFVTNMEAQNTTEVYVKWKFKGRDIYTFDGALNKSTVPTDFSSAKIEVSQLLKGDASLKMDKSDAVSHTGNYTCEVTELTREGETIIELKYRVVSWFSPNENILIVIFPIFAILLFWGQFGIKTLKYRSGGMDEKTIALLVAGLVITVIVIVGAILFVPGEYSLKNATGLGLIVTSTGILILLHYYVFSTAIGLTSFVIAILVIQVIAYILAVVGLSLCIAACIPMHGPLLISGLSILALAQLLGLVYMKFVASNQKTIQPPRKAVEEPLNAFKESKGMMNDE
Sequence of Atrial natriuretic peptide receptor 1 (Homo sapiens) (P16066 whole entry, looked up): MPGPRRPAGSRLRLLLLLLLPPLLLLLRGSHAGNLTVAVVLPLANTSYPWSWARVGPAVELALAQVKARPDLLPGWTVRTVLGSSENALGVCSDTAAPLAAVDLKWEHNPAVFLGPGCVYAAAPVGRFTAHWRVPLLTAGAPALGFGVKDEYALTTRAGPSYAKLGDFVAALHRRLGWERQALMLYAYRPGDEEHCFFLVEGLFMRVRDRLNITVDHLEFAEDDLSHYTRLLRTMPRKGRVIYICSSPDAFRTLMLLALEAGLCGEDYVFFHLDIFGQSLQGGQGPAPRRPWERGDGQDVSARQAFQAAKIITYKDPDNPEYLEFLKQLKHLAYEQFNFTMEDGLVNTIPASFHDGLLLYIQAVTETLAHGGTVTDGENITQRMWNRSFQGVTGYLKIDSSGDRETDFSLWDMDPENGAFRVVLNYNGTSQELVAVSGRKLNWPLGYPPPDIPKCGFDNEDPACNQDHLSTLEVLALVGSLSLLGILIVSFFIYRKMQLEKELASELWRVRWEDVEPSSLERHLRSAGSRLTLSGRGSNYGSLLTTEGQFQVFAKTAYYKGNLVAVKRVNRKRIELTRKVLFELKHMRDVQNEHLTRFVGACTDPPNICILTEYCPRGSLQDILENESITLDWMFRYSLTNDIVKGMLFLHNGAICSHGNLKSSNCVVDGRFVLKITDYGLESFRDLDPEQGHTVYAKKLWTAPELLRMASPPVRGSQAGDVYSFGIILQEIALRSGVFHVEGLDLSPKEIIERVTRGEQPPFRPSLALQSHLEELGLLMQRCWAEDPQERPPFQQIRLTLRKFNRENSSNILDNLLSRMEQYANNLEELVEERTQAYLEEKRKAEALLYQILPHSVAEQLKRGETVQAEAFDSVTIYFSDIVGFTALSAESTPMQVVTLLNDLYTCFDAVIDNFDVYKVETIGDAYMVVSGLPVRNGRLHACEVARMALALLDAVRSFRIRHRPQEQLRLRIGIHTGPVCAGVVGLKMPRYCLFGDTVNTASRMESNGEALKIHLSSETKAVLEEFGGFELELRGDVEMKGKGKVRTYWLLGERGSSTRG
Sequence of Parathyroid hormone/parathyroid hormone-related peptide receptor (Homo sapiens) (Q03431 whole entry, looked up): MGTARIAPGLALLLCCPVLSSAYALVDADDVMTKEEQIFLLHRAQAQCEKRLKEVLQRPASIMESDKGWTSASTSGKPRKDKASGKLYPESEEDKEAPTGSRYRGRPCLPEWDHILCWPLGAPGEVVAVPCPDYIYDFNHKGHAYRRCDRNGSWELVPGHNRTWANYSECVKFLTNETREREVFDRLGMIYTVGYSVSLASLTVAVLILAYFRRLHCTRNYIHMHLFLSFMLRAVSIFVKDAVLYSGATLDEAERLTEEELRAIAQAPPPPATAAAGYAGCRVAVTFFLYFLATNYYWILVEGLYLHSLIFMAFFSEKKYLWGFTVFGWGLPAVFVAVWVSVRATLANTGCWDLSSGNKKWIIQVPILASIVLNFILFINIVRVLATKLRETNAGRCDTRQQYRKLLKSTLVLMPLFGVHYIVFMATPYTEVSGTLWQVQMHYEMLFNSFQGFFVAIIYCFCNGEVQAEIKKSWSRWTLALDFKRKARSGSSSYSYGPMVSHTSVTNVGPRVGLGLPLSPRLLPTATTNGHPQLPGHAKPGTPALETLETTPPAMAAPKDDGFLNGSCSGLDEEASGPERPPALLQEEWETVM

On to `C[N+](C)(C)CC(=O)[O-]`, for which the Potency entry in assay [1], in assay [2], in assay [3] and in assay [4] was “inactive” throughout.
Take `CN(C)c1ccc(/C=C2\C(=O)Nc3ccccc32)cc1`: the Potency in assay [1] is 4.14 µM (active); in assay [2], 1.2 µM (active); in assay [3] it was 10.4 µM (active). The Potency result in assay [5] and in assay [4] was “inactive” each time.
Regarding `C=CC(C)=C[C@@]1(C)SC(=O)C(C)=C1O`, the Potency entry in assay [1], in assay [3], in assay [5], in assay [6], in assay [8] and in assay [4] was “inactive” in each case. In addition, the outcome in assay [7] was inactive.
For the molecule `COc1ccc2c(c1)CCC1C2CC[C@@]2(C)C1CC[C@@H]2NCCCCCCN1C(=O)CCC1=O` (stereo partly specified), the Potency entry in assay [2], in assay [3], in assay [5], in assay [6], in assay [8] and in assay [4] was “inactive” throughout. Besides, in assay [7], the outcome was inactive.
Regarding `CC1(C)CCC=[N+]1[O-]`, the Potency result in assay [2], in assay [3], in assay [5], in assay [6], in assay [8] and in assay [4] was “inactive” throughout. Besides, in assay [7], the result was inactive.
With `CN1CCc2cc(O)c(O)cc2C(c2ccccc2)C1` (stereo unspecified), the Potency entry in assay [1], in assay [3] and in assay [4] was “inactive” each time.
In the case of `CC(C)(C=O)Cc1cc(C(C)(C)C)c(O)c(C(C)(C)C)c1`, the Potency result in assay [2], in assay [3], in assay [5], in assay [6], in assay [8] and in assay [4] was “inactive” each time. In assay [7], the result was inactive.
Regarding `O=C(O)CC1CCCc2ccccc2C1O` (stereo unspecified), the Potency result in assay [2], in assay [3], in assay [5], in assay [6], in assay [8] and in assay [4] was “inactive” throughout. Besides, in assay [7], the result was inactive.
`O=C(CCCCCN1CCN(c2ccccc2-c2ccccc2)CC1)NC1CCCc2ccccc21` (stereo unspecified): the Potency entry in assay [2], in assay [3], in assay [5], in assay [6], in assay [8] and in assay [4] was “inactive” each time. Further, in assay [7], the outcome was inactive.
For the molecule `Nc1nc(Nc2ccccc2)nc2c1ncn2[C@@H]1O[C@H](CO)[C@@H](O)[C@H]1O`, the Potency entry in assay [2], in assay [3], in assay [5], in assay [6], in assay [8] and in assay [4] was “inactive” in each case. Moreover, in assay [7], the outcome was inactive.
With `COc1cccc(C(=O)NCCN2CCN(c3ccc(Cl)cc3)CC2)c1`, the Potency entry in assay [2], in assay [3], in assay [5], in assay [6], in assay [8] and in assay [4] was “inactive” in each case. Also, the result in assay [7] was inactive.
Turning to `COc1cc(SC)ccc1C(=O)N1CCC(Cc2ccccc2)CC1`, the Potency result in assay [2], in assay [3], in assay [5], in assay [6], in assay [8] and in assay [4] was “inactive” in each case. For the same molecule, the result in assay [7] was inactive.
Consider `O=c1[nH]c2cc(Cl)c(Cl)cc2[nH]c1=O`, for which the Potency result in assay [1], in assay [3] and in assay [4] was “inactive” in each case.
With `CN1CCc2cc(NC(=O)Nc3cccnc3)ccc21`, the Potency result in assay [2], in assay [3], in assay [5], in assay [6], in assay [8] and in assay [4] was “inactive” each time. Moreover, the outcome in assay [7] was inactive.
Regarding `COc1cc2nc(N3CCN(C(=O)OCc4ccccc4)C(C(=O)NC(C)(C)C)C3)nc(N)c2cc1OC` (stereo unspecified), the Potency result in assay [1], in assay [3] and in assay [4] was “inactive” throughout.
Turning to `Clc1ccc(N2CCN(Cc3c[nH]c4ncccc34)CC2)cc1`, the Potency entry in assay [2], in assay [3], in assay [5], in assay [6], in assay [8] and in assay [4] was “inactive” in each case. The outcome in assay [7] was inactive.
For `CCCCCCCCCCCCCCCC(=O)NCC(COP(=O)([O-])OCC[N+](C)(C)C)OCC` (stereo unspecified), the Potency entry in assay [1], in assay [3] and in assay [4] was “inactive” each time.
Consider `C[C@@H](CN1CCC(Cc2ccccc2)CC1)[C@@H](O)c1ccc(O)cc1`, for which the Potency entry in assay [2], in assay [3], in assay [5], in assay [6], in assay [8] and in assay [4] was “inactive” each time. Further, the outcome in assay [7] was inactive.
Turning to `O=C1NC(=O)/C(=C/c2ccc(-c3ccc(F)cc3O)o2)S1`, the Potency result in assay [2], in assay [3], in assay [5], in assay [6], in assay [8] and in assay [4] was “inactive” in each case. For the same molecule, the result in assay [7] was inactive.
For the molecule `CN1C2CCC1CC(OC(=O)C(O)c1ccccc1)C2` (stereo unspecified), the Potency entry in assay [1], in assay [3], in assay [5], in assay [6], in assay [8] and in assay [4] was “inactive” in each case. Besides, the outcome in assay [7] was inactive.
Consider `O=C(O)c1cc(=O)c2ccccc2[nH]1`, for which the Potency entry in assay [2], in assay [3], in assay [5], in assay [6], in assay [8] and in assay [4] was “inactive” throughout. Further, the result in assay [7] was inactive.
Consider `Nc1ncnc2c1ncn2[C@@H]1O[C@H](COP(=O)(O)OP(=O)(O)OP(=O)(O)OP(=O)(O)OC[C@@H]2O[C@H](n3cnc4c(N)ncnc43)[C@@H](O)[C@H]2O)[C@@H](O)[C@H]1O`, for which the Potency entry in assay [1], in assay [3], in assay [5], in assay [6], in assay [8] and in assay [4] was “inactive” each time. Moreover, the outcome in assay [7] was inactive.
With `CCCCC#Cc1nc(NC)c2ncn([C@@H]3O[C@H](CO)[C@@H](O)[C@H]3O)c2n1`, the Potency result in assay [1], in assay [3], in assay [5], in assay [8] and in assay [4] was “inactive” each time. Besides, the outcome in assay [7] was inactive.
As for `CC(=O)N[C@H](C(=O)O)C(C)(C)SN=O`, the Potency result in assay [2], in assay [3], in assay [5], in assay [6], in assay [8] and in assay [4] was “inactive” in each case. In assay [7], the outcome was inactive.
As for `O=C(Nc1cccc(C(=O)Nc2ccc(S(=O)(=O)O)c3cc(S(=O)(=O)O)cc(S(=O)(=O)O)c23)c1)Nc1cccc(C(=O)Nc2ccc(S(=O)(=O)O)c3cc(S(=O)(=O)O)cc(S(=O)(=O)O)c23)c1`, the Potency entry in assay [1], in assay [3], in assay [5], in assay [6] and in assay [4] was “inactive” throughout.
As for `N#C/C(=C\c1c[nH]c2ccccc12)C(=O)c1ccc(O)c(O)c1`, the Potency entry in assay [1], in assay [3] and in assay [4] was “inactive” each time.
With `Oc1cc2c(cc1O)CN(C(=S)NCCc1ccc(Cl)cc1)CCC2`, the Potency result in assay [2], in assay [3], in assay [5], in assay [6], in assay [8] and in assay [4] was “inactive” each time. Moreover, the outcome in assay [7] was inactive.
